From PubChem
KLK7 zymogen act = proKLK7 zymogen activators, primary screen, biochemical, fluorescence intensity. purified proKLK7, EDANS-DABCYL substrate fluorescence; 100% is mature enzyme control, 0% vehicle. activation, % at 7 µM. 370,000 compounds, 0.9% hits. AID 652039, 2013;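 active means activation above the mean of all tested compounds plus 3 SD, computed per campaign excluding outliers beyond control limits, cut at about 13% in these data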
ADAM17 inh = ADAM17 inhibitors, primary screen, biochemical, QFRET | AID 720648, 2013 | Disintegrin and metalloproteinase domain-containing protein 17 (Homo sapiens), P78536 | inhibition, % at 6.95 µM | 370,000 compounds, 0.83% hits | recombinant ADAM17, EDANS/DABCYL FRET peptide cleavage;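 active means inhibition above the mean of compounds lying between control limits plus 3 SD, set per campaign, cut at about 8.5% in these data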;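 further: 0% = DMSO-only wells as the low control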
Target sequence (P78536 215-824 limits assumed): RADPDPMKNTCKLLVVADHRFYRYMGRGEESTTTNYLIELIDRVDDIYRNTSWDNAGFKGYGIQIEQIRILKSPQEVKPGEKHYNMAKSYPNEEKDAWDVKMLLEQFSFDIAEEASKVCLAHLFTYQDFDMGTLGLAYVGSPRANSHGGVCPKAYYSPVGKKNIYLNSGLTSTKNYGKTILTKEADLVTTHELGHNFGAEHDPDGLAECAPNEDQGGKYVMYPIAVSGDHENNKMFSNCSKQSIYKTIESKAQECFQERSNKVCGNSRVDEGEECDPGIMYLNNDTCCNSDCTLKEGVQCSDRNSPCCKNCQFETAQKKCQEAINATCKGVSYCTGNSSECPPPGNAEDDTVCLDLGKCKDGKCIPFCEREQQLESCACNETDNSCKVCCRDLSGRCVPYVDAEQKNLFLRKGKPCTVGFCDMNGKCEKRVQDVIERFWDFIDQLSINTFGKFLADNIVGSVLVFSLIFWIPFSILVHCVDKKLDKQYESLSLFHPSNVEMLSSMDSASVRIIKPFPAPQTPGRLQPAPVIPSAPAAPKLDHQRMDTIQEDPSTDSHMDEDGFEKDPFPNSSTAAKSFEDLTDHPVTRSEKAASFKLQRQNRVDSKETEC
PLCb3 inh = human PLC-beta3 inhibitors, primary screen, biochemical, fluorescence. Purified PLC-beta3, fluorogenic substrate. AID 720704, 2013. 370,000 compounds, 0.18% hits. inhibition, % at 12.2 µM. 1-phosphatidylinositol 4,5-bisphosphate phosphodiesterase beta-3 (Homo sapiens), Q01970; in the data active means inhibition above about 11%;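 further: 0% = median of compound wells on plate and 100% = full blocker control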
PLC-gamma1 inh = PLC-gamma1 enzyme inhibitors, primary screen, biochemical, fluorescence, purified enzyme; fluorogenic substrate; 370,000 compounds, 0.84% hits; inhibition, % at 12.2 µM; 1-phosphatidylinositol 4,5-bisphosphate phosphodiesterase gamma-1 (Homo sapiens), P19174
sPLA2-III inh = human group III sPLA2 inhibitors, primary screen, biochemical, QFRET, BODIPY PC-A2 liposome substrate; Group 3 secretory phospholipase A2 (Homo sapiens), Q9NZ20; QFRET BODIPY PC-A2 liposome hydrolysis, fluorescence; inhibition, % at 12.2 µM; 370,000 compounds, 0.56% hits; AID 743126, 2013;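 active means inhibition above mean plus 3 SD of compounds lying within the high and low control bounds, cut at about 19% in these data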;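 further: 0% = median of test compound wells and 100% = no enzyme DMSO wells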
ADAM10 inh = human ADAM10 inhibitors, primary screen, biochemical, QFRET, HTS | Disintegrin and metalloproteinase domain-containing protein 10 (Homo sapiens), O14672 | recombinant ADAM10, EDANS/DABCYL FRET peptide cleavage, 3 h | inhibition, % at 7 µM | 370,000 compounds, 0.62% hits | AID 720582, 2013;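 active means inhibition above a per-campaign cutoff equal to the mean of compounds falling between control-based bounds plus 3 SD, cut at about 20% in these data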;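 further: 0% = DMSO wells while the 100% control is not disclosed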
PLCgamma1 ctr = PLC-gamma1 enzyme inhibitors, counter-screen for PLC-beta3 inhibitor project, biochemical, fluorescence | purified PLC-gamma1, fluorogenic substrate | shares compounds with PLC-gamma1 inh | inhibition, % at 12.3 µM | 3,300 compounds, 3.1% hits
PLCb3 confirm = PLC-beta3 inhibitor confirmation, biochemical, fluorescence, purified enzyme | shares compounds with PLC-gamma1 inh | fluorogenic substrate fluorescence | inhibition, % at 12.3 µM | 3,300 compounds, 1% hits | AID 743261, 2014; in the data active means inhibition above about 11%
Active calls of the source: *; i = inactive; . = no result shown. Rows were chosen to be rich in hits. Some 3.4% of all compounds tested hit in one or more screens of this group. Unless noted, no stated cut-off is given here; in the data, active means inhibition above about 9.5%; inactive means the rest.

SMILES | KLK7 zymogen act | ADAM17 inh | PLCb3 inh | PLC-gamma1 inh | sPLA2-III inh | ADAM10 inh | PLCgamma1 ctr | PLCb3 confirm
CCOC(=O)NC(NC(=S)Nc1ccc(OC)cc1)C(Cl)(Cl)Cl (configuration not stated) | 0 | 1 | -1 | 0 | 11 | -4 | . | .
O=C(CSc1nnc(-c2cccnc2)n1-c1ccccc1)Nc1ccc(OCc2ccccc2)cc1 | 1 | 4 | 3 | -1 | -32 | 7 | . | .
COc1ccccc1C(=O)N1CC(=O)Nc2ccc(F)cc2C1c1ccccc1 (configuration not stated) | 0 | 8 | 3 | 9.6* | 12 | -1 | -10 | -2
Cc1ccccc1NS(=O)(=O)c1cc(S(C)(=O)=O)ccc1C | 0 | 1 | 2 | 1 | -5 | -5 | . | .
CC(=O)OC12CCCN(C1)/C(=C/c1ccc(Cl)cc1)C2 (configuration not stated) | 0 | -7 | -3 | 3 | 19 | -15 | . | .
CCCCCCCCCCOC(=O)Cn1c(COc2ccccc2)[n+](C)c2ccccc21 | 0 | 6 | 0 | 9.5* | -158 | 14 | -5 | -5
Cc1cccc(C)c1NC(=O)CSc1nnc(Cc2ccccc2)o1 | 0 | -2 | 0 | 0 | 2 | 12 | . | .
CCCCc1ccc(C2C3=C(CC(C)(C)CC3=O)NC3=C2C(=O)c2ccccc23)cc1 (configuration not stated) | 0 | -3 | 1 | 0 | 8 | -6 | . | .
COC(=O)C1=C(C)N(Cc2ccc(C(F)(F)F)cc2)C(=NCC2CC2)NC1c1cccc(Cl)c1 (configuration not stated) | 0 | -1 | -4 | 3 | -3 | 0 | . | .
O=C(c1ccc(F)cc1Cl)N1CCC(Oc2cccnc2)CC1 | 0 | 0 | 0 | 3 | -3 | 1 | . | .
CC(C)COc1ccc(C(=O)Nc2ccc(NC(=O)c3ccco3)c(Cl)c2)cc1 | -1 | 0 | 9 | 3 | -5 | 1 | . | .
O=C(c1ccc([N+](=O)[O-])cc1)N1CCOC12CCN(c1ncc(C(F)(F)F)cc1Cl)CC2 | 0 | 6 | 9 | 11* | 4 | 9 | 3 | 1
CC(OC(=O)c1cccc(S(=O)(=O)N2CCCCC2)c1)C(=O)NCC1CCCCC1 (configuration not stated) | 0 | 4 | 0 | 9.9* | 6 | -11 | 4 | 3
O=C(c1ccccc1)N1CCOC12CCN(c1ncc(C(F)(F)F)cc1Cl)CC2 | 0 | -1 | -3 | 1 | 3 | -8 | . | .
CCCCCCCCCCOC(=O)Cn1c(COc2ccc(Cl)cc2)[n+](C)c2ccccc21 | -1 | -1 | -3 | 13* | -112 | 11 | 7 | 2
COc1ccc2c(c1)OC(=O)CC2c1cc(OC)c(OC)c(OC)c1 (configuration not stated) | 0 | 4 | 8 | 11* | 8 | 7 | -4 | -11
CCCCCCOc1ccc(N2C(=O)CC(S/C(N)=N/N=C(\C)c3cccs3)C2=O)cc1 (configuration not stated) | 0 | -4 | 0 | -5 | -13 | 6 | . | .
Cc1ccccc1NS(=O)(=O)c1ccc(C)c(NS(C)(=O)=O)c1C | 0 | -4 | -1 | 9.9* | -5 | -1 | 2 | 0
COc1ccc(OCc2nnc(SCC(=O)N3c4ccccc4Sc4ccc(Cl)cc43)o2)cc1 | 0 | 0 | 0 | 9.6* | 3 | -3 | 9 | 4
CC(=O)OC1CCC2(C)C(=CCC3C2CCC2(C)C3CC3OC4(CCC(C)CN4)C(C)C32)C1 (configuration not stated) | 0 | 5 | 8 | 11* | 5 | -2 | -2 | -1
COC(=O)[C@H]1C[C@@]2(C)c3ccccc3N(S(=O)(=O)c3ccccc3)[C@H]2N1C(=O)CNC1CCCCC1 | 0 | -2 | 3 | 5 | -2 | -6 | . | .
O=C(Nc1cc2c(cc1[N+](=O)[O-])OCCO2)c1cccnc1 | -1 | -3 | 7 | 10* | 14 | -11 | -3 | -1
Cc1cc(C(=O)O)c(CCCN)s1 | 0 | 1 | 12* | 6 | 9 | 0 | -2 | 1
COc1ccc(C2c3c(ncn(Cc4ccco4)c3=N)Oc3ccc4ccccc4c32)cc1 (configuration not stated) | -1 | -4 | -59 | -62 | 2 | 15 | . | .
O=C(c1ccc(Cl)cc1)N1CCCOC1 | 0 | 6 | 13* | 16* | 7 | 6 | 4 | 2
SMILES | KLK7 zymogen act | ADAM17 inh | PLCb3 inh | PLC-gamma1 inh | sPLA2-III inh | ADAM10 inh | PLCgamma1 ctr | PLCb3 confirm
CC(=O)Nc1sc2c(c1-c1nc3ccccc3s1)CCCN(C(C)C)C2 | . | -38 | i | i | -9 | -140 | . | .
CCC(CO)Nc1cccc2c1S(=O)(=O)N(Cc1cn(Cc3cccc(C(F)(F)F)c3)nn1)Cc1ccccc1O2 (configuration not stated) | 0 | -6 | -14 | -8 | -13 | -31 | . | .
CCCCCCCCN1CN2Cc3cc(OC)ccc3C2CS1(=O)=O (configuration not stated) | 0 | 3 | -12 | -5 | -2 | 1 | . | .
Cc1ccc(S(=O)(=O)NCC2CCN(C(=O)C(=O)c3cc4ccccc4o3)CC2)cc1 | 0 | 2 | 4 | 0 | -19 | 3 | . | .
C=CCC[C@@H](Cc1ccc(F)cc1)C(=O)OC[C@@H](Cc1c[nH]c2ccccc12)NC(=O)[C@H](CC=C)CC(=O)N[C@H](CO)Cc1ccccc1 | 1 | 3 | 1 | 1 | -9 | 0 | . | .
CNC(=S)N/N=C(\C)c1ccc2c(c1)OCCO2 | 0 | 6 | 5 | 15* | 17 | 10 | 1 | 0
CCCCc1c(C(=O)O)cc(OC)cc1C(=O)O | 0 | 0 | 4 | 8 | 2 | 1 | . | .
Cc1ccc(C(C)C)c(OCC(O)CN2CC(C)OC(C)C2)c1 (configuration not stated) | 0 | -5 | -1 | 15* | -6 | -1 | 0 | -3
CCOC(=O)c1ccc(N2N=C(C)/C(=C/C=C/c3ccco3)C2=O)cc1 | 0 | 2 | 1 | 0 | 0 | 4 | . | .
CCN(C(=O)CSc1nc2c(cnn2-c2ccccc2)c(=O)[nH]1)C1CCS(=O)(=O)C1 (configuration not stated) | 0 | 4 | 6 | 9.7* | 4 | 7 | 4 | 4
CC1CCN(C(=O)CSc2nc3c(cnn3-c3ccc(Cl)cc3)c(=O)[nH]2)CC1 | 0 | 0 | 11* | 10.0* | 4 | 0 | 0 | 1
